# Source: PubChem BioAssay (NCI)
# About 83,000 compounds went through this panel and 20% of them were active in at least one assay; those are over-represented in the sample as a whole.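 Each cell line was grown in a 96-well plate and treated with one concentration of compound for 48 hours. Values below 10 were considered active.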 Values without a mark were called inactive. Active and inactive are the calls of the source.
# Experiments:
# Assay in all cases: NCI-60 one-dose screen, 48 h (100 = growth as untreated, 0 = no growth, -100 = all killed)
# Conditions in all cases: 10 µM unless noted
# NCI-H23 lung = system: NCI-H23 lung
# NCI-H226 lung = system: NCI-H226 lung
# NCI-H322M lung = system: NCI-H322M lung
# HOP-62 NSCLC = system: HOP-62 NSCLC
# NCI-H460 lung = system: NCI-H460 lung
# HOP-92 NSCLC = system: HOP-92 NSCLC
# NCI-H522 lung = system: NCI-H522 lung
# A549/ATCC NSCLC = system: A549/ATCC NSCLC
# 786-0 renal = system: 786-0 renal
# COLO 205 colon = system: COLO 205 colon
SMILES,growth (NCI-H23 lung),growth (NCI-H226 lung),growth (NCI-H322M lung),growth (HOP-62 NSCLC),growth (NCI-H460 lung),growth (HOP-92 NSCLC),growth (NCI-H522 lung),growth (A549/ATCC NSCLC),growth (786-0 renal),growth (COLO 205 colon)
Cc1ccc(C2C3CC4CCCCC4N3[C@@]3(C(=O)Nc4cc(Cl)ccc43)C2C(=O)c2nc3ccccc3[nH]2)cc1 (some centres undefined),57.8%,62.7%,63.3%,66.5%,15.9%,44.1%,54%,31.1%,35.2%,
CC1(C)NCCC[C@]2(C)[C@H]3CC=C4[C@@H]5C[C@@](C)(CO)CC[C@]5(C)CC[C@@]4(C)[C@]3(C)CC[C@@H]12,81.3%,83.9%,81.7%,88.8%,4.29% (active),38.3%,73.8%,51%,55.5%,
Cc1c2c(cc[n+]1Cc1ccccc1)c1ccc(OCc3ccccc3)cc1n2Cc1ccccc1,-12.2% (active),-12% (active),-26.9% (active),-70.9% (active),-87.5% (active),-67.9% (active),-47.1% (active),4.01% (active),-87.4% (active),
C=Cc1cc[n+](CCCCCCCCCCCC)cc1,102%,103%,114%,111%,98.3%,134%,110%,103%,106%,118%
CC(N)C(=O)NNc1n[nH]c(=S)n1N (centres undefined),100%,97.1%,92%,106%,103%,94.6%,98%,102%,95.8%,
CC1=CC[C@@H]2CC[C@]3(C)[C@H](CC[C@@H]4[C@@]5(C)CCCNC(C)(C)[C@@H]5CC[C@]43C)[C@H]2[C@@H]1C,63.1%,107%,20.7%,105%,-70.4% (active),23.8%,96.1%,-14% (active),-72.5% (active),-93.5% (active)
COc1cc2nc(-c3ccc(-c4nn[nH]n4)cc3)[nH]c(=O)c2cc1OC,93.7%,106%,176%,99.3%,115%,132%,96.1%,30.5%,104%,
COC(=O)Nc1ccc(NC(=O)OC)cc1,97.6%,96.7%,100%,77.7%,106%,84.7%,73.6%,69.7%,93.3%,111%
CCCCCCCCOC(=O)c1ccc(O)c(OC)c1,92.5%,88.5%,86.9%,99.3%,104%,84.9%,73%,89.6%,106%,
CCN1C(=O)N(CC)C2NC(SC)=NC21 (centres undefined),98%,94.3%,92.3%,91.8%,103%,108%,102%,103%,102%,103%
Cc1ccc(S(=O)(=O)Nc2ccc(Cl)cc2)cc1,91.6%,96.6%,94%,98.4%,105%,86.9%,104%,94%,100%,111%
O=C1NC(=S)NC(=O)C1=Cc1cn(Cc2ccccn2)c2ccccc12,77.9%,86.7%,95.5%,53.6%,10.7%,66.9%,76.6%,66.2%,43.9%,58.4%
NS(=O)(=O)c1cccc(NC(=O)C(=O)C2C(=O)Nc3ccccc32)c1 (centres undefined),95.3%,95.9%,121%,90.2%,106%,74.6%,102%,103%,114%,123%
COc1ccc(-c2nc(N/N=C/c3cccc(O)c3)nc(N3CCOCC3)c2C#N)cc1,99.5%,98.1%,95%,90.7%,83.8%,47.7%,79.1%,81.7%,44.1%,74.1%
CC(C)(C)OC(=O)N1CCN(c2ccc(N)cc2)C(=O)C1,97.7%,100%,107%,106%,111%,127%,107%,104%,100%,113%
O=C1NC(=S)NC(=O)C1=Cc1cccc(C=C2C(=O)NC(=S)NC2=O)c1,102%,98.8%,110%,104%,104%,116%,93.1%,108%,12.2%,113%
COc1ccc(NC(=O)c2sc3nc(C)c(C(=O)CCc4cccc(OC)c4)cc3c2N)cc1,81.1%,89.7%,40.1%,70.8%,1.32% (active),88.4%,78.7%,30.2%,78.5%,44.1%
CCCN=C(N)c1ccc(NC(=O)c2ccc(C(=O)Nc3ccc(C(N)=NCCC)cc3)cc2)cc1,93.1%,73.4%,96.2%,86.2%,99.1%,88.6%,95%,97.4%,98.7%,70.5%
O=C(NCCN1CCOCC1)OCc1nc2nc(Cl)nc(N3CCOCC3)c2[nH]1,26.3%,62.6%,42.4%,32.5%,9.27% (active),54.3%,-29.8% (active),68.2%,58.1%,110%
Clc1cc(Cl)cc(N2N=C(c3cccc(Nc4ccncc4)c3)CC2c2ccc3c(c2)OCO3)c1 (centres undefined),80.1%,83.9%,68.3%,-31.2% (active),-90.2% (active),57.9%,-5.89% (active),15.2%,91.7%,-47.5% (active)
O=C(Nc1ccc2ncnc(Nc3ccc(Oc4cccc(F)c4)c(Cl)c3)c2c1)c1ccc(CNCCO)cc1,73.7%,91.6%,39.9%,54.7%,-61.4% (active),62.5%,26.9%,48.6%,-4.01% (active),-54.5% (active)
CN1CCN(CC#CCNC(=O)[C@]23CCC(C)(C)C[C@H]2C2=CC[C@@H]4[C@@]5(C)Cc6c([nH]c7ccccc67)C(C)(C)[C@@H]5CC[C@@]4(C)[C@]2(C)CC3)CC1,95.8%,93.9%,88.7%,91.9%,-25.3% (active),52.7%,67%,52.8%,64.5%,51.2%
COc1cc(C(=O)c2cnc(-c3ccc4cc[nH]c4c3)[nH]2)cc(OC)c1OC,22.9%,26.2%,36.3%,12.7%,-9.07% (active),-2.58% (active),-17.4% (active),8.91% (active),-8.83% (active),-55.3% (active)
CC(=O)NCCCS(=O)(=O)O,101%,119%,107%,105%,101%,82.2%,83.4%,114%,99.6%,105%
COc1nccnn1,107%,96.2%,91%,114%,122%,69.5%,109%,102%,104%,112%
C#CC(=O)Nc1cccc(Nc2nc3c(c(NCc4ccccc4)n2)CCCC3)c1,-61.2% (active),-31.4% (active),-56.9% (active),-82.8% (active),-57.8% (active),-71.7% (active),-60.7% (active),-48.5% (active),-90.3% (active),-68.9% (active)
O=C1Nc2c(ccc(Cl)c2Cl)/C1=C/c1ccc(O)cc1,86.7%,90.1%,107%,86.1%,94.1%,65.7%,64.1%,35.7%,92.3%,98.6%
